G9a block = blocks human histone lysine methyltransferase G9a; Potency, µM (top dose mostly 102 µM), inactives show top-dose activity, negative = inhibition, usual class: inhibitors; 8.8% of 350,000 active; Q96KQ7; G9a H3K9 monomethylation, AlphaScreen, 2 h; note: % is set by controls: 0 for no effect and ±100 for the full control effect; nearly all actives have a fitted effect of over 75% in size
Target sequence (Q96KQ7 913-1193 limits assumed): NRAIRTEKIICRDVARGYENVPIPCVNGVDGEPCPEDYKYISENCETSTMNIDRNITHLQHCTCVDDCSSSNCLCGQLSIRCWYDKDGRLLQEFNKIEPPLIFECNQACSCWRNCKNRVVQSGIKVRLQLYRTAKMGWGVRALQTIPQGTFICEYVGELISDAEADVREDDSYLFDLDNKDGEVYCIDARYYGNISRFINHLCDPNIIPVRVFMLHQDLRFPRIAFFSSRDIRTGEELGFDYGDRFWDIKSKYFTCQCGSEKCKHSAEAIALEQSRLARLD
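Readings reflect AlphaScreen signal from monomethyl-H3K9 antibody detection. HMT at 20 nM; substrate b-H3K9 500 nM; cofactor SAM 20 uM; 2 h RT reaction; compounds tested as titrations in qHTS with 15 min preincubation.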
Sfp inh = inhibitors of Bacillus subtilis Sfp phosphopantetheinyl transferase | Q9F4F7 | AID 1490 | Biochemical Sfp PPTase activity, qHTS | Potency, µM, without a hit: largest response in the series, negative = inhibition, most hits filed as inhibitors | 3.5% of 310,000 active;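 note: the enzyme is Sfp with the accession as filed and its product quenches rhodamine fluorescence; 0% = enzyme reaction without inhibitor and -100% = no enzyme wells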
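Compounds were incubated with enzyme (final 15 nM) for 15 min at room temperature before substrate addition started the reaction. Fluorescence at 525 nm excitation, 598 nm emission was recorded immediately and after 30 minutes.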
VDR inhibitor = inhibitors of human vitamin D receptor; P11473; VDR-SRC2-3 peptide fluorescence polarization, 2 h; Potency, µM, without a hit: max response, negative = inhibition, most hits filed as inhibitors; 0.93% of 400,000 active; AID 504847; note: % is set by controls: 0 for no effect and ±100 for the full control effect
Target sequence (P11473 whole entry, looked up): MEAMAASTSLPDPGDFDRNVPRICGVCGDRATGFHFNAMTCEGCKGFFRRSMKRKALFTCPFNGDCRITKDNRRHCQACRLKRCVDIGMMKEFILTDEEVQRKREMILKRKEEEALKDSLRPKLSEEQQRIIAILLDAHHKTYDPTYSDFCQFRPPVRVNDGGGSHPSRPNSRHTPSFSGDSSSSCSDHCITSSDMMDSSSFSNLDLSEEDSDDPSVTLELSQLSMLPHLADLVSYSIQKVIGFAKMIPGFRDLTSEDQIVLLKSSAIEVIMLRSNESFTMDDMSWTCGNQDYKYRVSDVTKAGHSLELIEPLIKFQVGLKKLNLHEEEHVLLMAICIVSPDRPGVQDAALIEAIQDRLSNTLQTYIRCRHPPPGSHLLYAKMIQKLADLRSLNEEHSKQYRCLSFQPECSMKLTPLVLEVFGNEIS
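Fluorescence polarization assay of small-molecule disruption of VDR binding to coregulator peptide SRC2-3. Compounds and controls pin-transferred, then read after 2 h incubation at ambient room temperature.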
12-LOX inh = ALOX12 (human) lipoxygenase inhibition. P18054. purified 12hLO, xylenol orange hydroperoxide absorbance. Potency, µM (top dose mostly 108 µM), for inactives: at the top dose activity change, negative = inhibition, most hits filed as inhibitors. 1.1% of 580,000 active; note: % is set by controls: 0 for no effect and ±100 for the full control effect
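Hydroperoxide product was detected by ferrous iron/xylenol orange as the 573 to 405 nm absorbance ratio. Arachidonic acid at 40 uM (final) was turned over for 30 min at room temperature by 150 nM human 12hLO, pH 7.0 Hepes buffer, after 15 min compound preincubation.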
Glioma ERSR ind = induces the endoplasmic reticulum stress response in human glioma cells. U87-MG GRP78 promoter luciferase reporter, 16 h. Potency, µM, for the others: at the highest dose activation, hits mostly activators. 0.02% of 420,000 active. AID 602332; note: series mostly up to about 76 µM; % of control where 0% means no effect; nearly all actives have a fitted effect of over 35% in size
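Stably transfected U87-MG glioma cells carrying a GRP78-based luciferase sensor; 16 h compound incubation. Luminescence end-point read 10 min after Bright-Glo addition at room temperature.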
Active calls of the source: *; ? = inconclusive; . = not tested or not shown; ! = not confirmed by another sample; [ ] = remark or other dose. Only a selection was taken, and hits are over-represented in it overall. Calls come from the whole dose curve; as a rule, active = well fitted curve in the direction sought with a large enough effect; inconclusive = small, poorly fitted or top-dose-only effect, or another doubt; inactive = no such curve, though single readings can be large; an effect the other way counts as inactive or inconclusive. Potency is the fitted concentration of half-maximal effect.

SMILES	G9a block	Sfp inh	VDR inhibitor	12-LOX inh	Glioma ERSR ind
O=C(c1ccccc1)c1ccc(N2CCCC2)cc1	182%	-17%	2%	?	-5%
Cc1cc2cc(NS(=O)(=O)c3ccc4ccccc4c3)ccc2[nH]1	.	.	.	10µM*	.
N#CC1=C2SCC(O)(c3ccccc3)N2C(=O)CC1c1ccccc1F (stereo not drawn)	?	50µM*	9%	0%	-5%
Cc1ccc(C(=O)n2nc(-c3ccco3)nc2N)cc1	6%[59 µM]	-7%	-18%	50%	-11%
CCc1nnc(NS(=O)(=O)c2ccc(NC(=S)NC(=O)c3ccc(OC)cc3)cc2)s1	?	-23%	-9%	8.9µM*	3%
[O-]/C(=C(\C(=S)Nc1ccccc1F)[n+]1ccccc1)c1ccc(OC(F)F)cc1	50µM*	?	0%	2%	1%
Cc1c(-c2ccccc2F)[nH]c2ccc(CNC(=O)CN3CC(=O)NC3=O)cc12	.	.	.	32%	.
Cc1ccccc1NCC(=O)N/N=C/c1ccc([N+](=O)[O-])cc1	?	-7%	0%	?	0%
O=C(NC1CCCCC1)Sc1ccc(Cl)cc1	?	28µM*	22µM*	0%	3%
c1nc(NCCN2CCOCC2)c2cc(-c3ccoc3)ccc2n1	0%[0.501 µM]	34%	45µM*	?	1%
O=C(O)c1ccc(NC(=S)NC(=O)c2cccnc2)cc1	79µM*	-27%	12%	?	-4%
Cc1ccc2c(c1)c(C)c(C)n2CC(O)Cn1nc(C)cc1C (stereo not drawn)	45µM*	17%	1%	-11%	-2%
Cc1cc(NCCC(C)C)n2nc(C)c(-c3ccccc3)c2n1	69%[59 µM]	56µM*	-8%	-22%	5%
COCCn1c(SCC(=O)NCCc2ccccc2)nnc1-c1ccco1	45µM*	-22%	18%	6%	-4%
O=C(O)c1ccc(C[n+]2c(-c3ccccc3)csc2Nc2ccccc2)cc1	?	5%	-18%	?	-1%
FC(F)(F)CN1C2CCC1CN(c1nccc(Nc3ccccc3Cl)n1)C2	.	.	.	8%[6.33 µM]	.
COc1cc(C)c2c(c1C=O)Oc1c(c(C)c(O)c3c1C(O)OC3=O)OC2=O (stereo not drawn)	?	?	45µM*	?	-6%
C=CCOc1c(Br)cc(CNn2cn[nH]c2=S)cc1OC	-131%[59 µM]	-10%	-16%	-11%	0%
COc1cc(C(=O)Oc2ccc(Br)cc2C(=S)N2CCOCC2)cc(OC)c1OC	10µM*	32µM*	?	?	-2%
O=C(NC1CCCCCC1)c1c2c(nc3ccccc13)CCN(Cc1ccccc1)C2	1.4µM*	4%	0%	-23%	-1%
Cc1ccccc1NC(=O)c1sc2nc3c(cc2c1N)CN(Cc1ccccc1)CC3	?	.	-12%	-1%	.
CCOc1cc(C(=O)Nc2c(NC3CCCCC3)c3ccccc3oc2=O)cc(OCC)c1OCC	.	.	.	3%	.
COc1cc(NC(=O)c2ccc(Cn3cc(Br)cn3)cc2)ccc1OC(F)F	.	.	.	-20%	.
CC(C)c1nc(NCC2CCCO2)c(C#N)c2c1CCCC2 (stereo not drawn)	.	.	.	-7%	.
CCN1CCN(c2ccc(S(=O)(=O)N3CCCCC3)cc2NC(=O)Cc2ccccc2)CC1	6.3µM*	.	13%	16µM*!	-3%
SMILES	G9a block	Sfp inh	VDR inhibitor	12-LOX inh	Glioma ERSR ind
COc1ccc(C2C(C(C)=O)=C(O)C(=O)N2c2nccs2)c(OC)c1 (stereo not drawn)	40µM*	10%	-7%	-17%	-1%
COc1ccc(OC)c(-c2c3c([nH]c(=S)c2C#N)CCCC3)c1	?	22µM*	3%	?	-4%
O=C(C(=O)N1CCN(c2ccccc2)CC1)c1c[nH]c2ccccc12	17%[59 µM]	-3%	-1%	-10%	0%
CC(=O)c1ccc(N2C(=O)C3C(C2=O)C(C(=O)c2ccc(Cl)cc2)N2CCCC32)cc1 (stereo not drawn)	?	22µM*	-17%	0%	7%
S=C(NCCC1=CCCCC1)Nc1ccc(Br)cc1	.	.	.	-10%	.
Fc1ccc(CSc2ccc3nnc(-c4ccccn4)n3n2)cc1	12%	4%	2%	1%	-6%
COc1cc(C)ccc1OCCOCCOc1cccc2ccc(C)nc12	10µM*	50µM*	4%	?	-6%
Cc1[nH]c2ccccc2c1-c1csc(NC(=O)C2CCOCC2)n1	.	.	.	-5%	.
Cc1ccccc1-n1nnnc1SCC(=O)Nc1ccc2nccnc2c1	.	.	.	47%	.
COc1ccc(OCC(=O)N2CCN(C(=O)c3cccc4ccccc34)CC2)cc1	-20%[59 µM]	15%	0%	-6%	-2%
Cc1cnc(C(=O)NCCc2c[nH]c3ccccc23)cn1	.	.	.	-18%	.
CCOC(=O)c1c(C)c(C(=O)Nc2ccc(F)c(Cl)c2)c(C)n1C	.	.	.	-17%	.
COc1ccc(N2CCN(Cc3nc4c(c(=O)n(C)c(=O)n4C)n3CCc3ccccc3)CC2)cc1	7.9µM*	-5%	0%	13%	-2%
COc1ccccc1-c1cc(=O)c2cc(O)ccc2o1	.	-3%	.	.	2%
Cc1nc(-c2ccccc2)sc1C(=O)N1CCN(Cc2ccccc2F)CC1	.	.	.	12%	.
O=C(O)CCc1nn2c3ccccc3n(CC(=O)O)c2nc1=O	50µM*	-2%	38%	?	-5%
O=Cc1c(-c2ccccc2)cc2oc3ccccc3cc1-2	3.5µM*	-2%	16%	.	6%
CC(C)n1nnnc1C(c1ccc(F)cc1)N1CCN(C2CCCC2)CC1 (stereo not drawn)	79µM*	-9%	-20%	?	-6%
CCOC(=O)c1ccc(NC(=S)N(CCCN2CCCC(C)C2)Cc2ccco2)cc1 (stereo not drawn)	-3%[59 µM]	-20%	-12%	-3%	-1%
O=C(NN1C(=O)/C(=C/c2cc([N+](=O)[O-])ccc2O)SC1=S)c1ccccc1O	-18%[2.33 µM]	.	.	.	.
Cc1cc(=S)nc(-c2ccccn2)[nH]1	?	35µM*	-16%	?	4%
Cc1cccc(S(=O)(=O)NC(=O)C2(C)CCN2C(=O)c2ccccc2CCc2ccccc2)c1 (stereo not drawn)	.	.	.	-7%	-1%
O=S1(=O)CCN(Cc2cn(C[C@H]3C[C@@H](NCc4ccc(F)cc4)[C@H](O)[C@@H]3O)nn2)CC1	.	.	.	13µM*	.
C=CCN(CC=C)CCOc1cccc(Oc2ccccc2)c1	14µM*	-24%	-2%	-29%	-1%
O=C(CN1CCCCC1)Nc1ccc(NC(=O)c2ccccc2Cl)cc1Cl	10µM*	2%	8%	-20%	1%
